Source: PubChem BioAssay
G9a block: G9a (human) methyltransferase inhibition. G9a H3K9 monomethylation, AlphaScreen, 2 h. Q96KQ7. Potency, µM (top dose mostly 102 µM), inactives show at the top dose activity, negative = inhibition, most hits filed as inhibitors. 8.8% of 350,000 active; also: potency is read from the fitted curve at half-maximal effect; % is scaled to controls: 0 for no effect and ±100 for the full control effect; nearly all actives have a fitted effect of over 75% in size
Target sequence (Q96KQ7 913-1193 limits assumed): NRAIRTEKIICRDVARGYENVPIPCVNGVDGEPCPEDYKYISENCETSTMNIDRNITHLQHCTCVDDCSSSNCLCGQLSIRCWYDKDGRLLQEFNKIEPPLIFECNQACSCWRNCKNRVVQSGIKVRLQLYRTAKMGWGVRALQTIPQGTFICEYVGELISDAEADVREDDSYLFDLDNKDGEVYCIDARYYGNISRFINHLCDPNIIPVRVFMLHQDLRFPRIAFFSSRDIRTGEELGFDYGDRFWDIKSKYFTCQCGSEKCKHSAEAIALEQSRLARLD
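Enzyme 20 nM + cpd, 15 min RT; add b-H3K9 pep 500 nM / SAM 20 uM; 2 h RT; anti-H3K9me1 Ab 0.5 ug/mL + SA donor / anti-rabbit acceptor beads 20 ug/mL each, 10 min; AlphaScreen read.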
CtBP-E1A inh: inhibitors of CtBP/E1A interaction; AlphaScreen GST-E1A/His-CtBP binding, 1536-well; active compounds read low; 0.49% of 340,000 active; activity change, % (test concentration not listed); in the data active = activity change below about -65%; inconclusive = mostly about -30% to -63%; also: % is scaled to controls: 0 for no effect and ±100 for the full control effect
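Protein mix (5X: 125 nM each GST-E1A, His-CtBP) was incubated with pinned compound 2 h at 37 deg C in dark, in 50 mM Tris pH 8.0 buffer with 300 mM NaCl. Glutathione donor and nickel acceptor beads followed; AlphaScreen signal read after 1 h.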
JMJD2A Tudor: inhibitors of human JMJD2A Tudor domain. O75164. AlphaScreen JMJD2A-Tudor / H3K4me3 peptide binding. Potency, µM (titrated, usually from 114 µM), inactives show at the highest dose activity change, negative = inhibition, hits mostly inhibitors. 4.4% of 390,000 active. AID 504339; also: potency is read from the fitted curve at half-maximal effect; % is scaled to controls: 0 for no effect and ±100 for the full control effect; nearly all actives have a fitted effect of over 50% in size
HP1b chromo inh: HP1-beta chromodomain-methylated histone interaction inhibition; 0.56% of 390,000 active; AlphaScreen HP1-beta / biotin-H3K9me3 peptide binding; P83916; Potency, µM (top dose mostly 114 µM), for the others: at the highest dose activity change, negative = inhibition, actives largely listed as inhibitors; also: potency is read from the fitted curve at half-maximal effect; nearly all actives have a fitted effect of over 70% in size
Target sequence (P83916 whole entry, looked up): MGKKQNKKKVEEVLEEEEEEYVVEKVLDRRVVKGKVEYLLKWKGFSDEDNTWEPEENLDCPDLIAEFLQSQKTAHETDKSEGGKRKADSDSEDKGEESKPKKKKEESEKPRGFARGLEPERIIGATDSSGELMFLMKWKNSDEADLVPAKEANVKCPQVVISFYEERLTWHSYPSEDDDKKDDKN
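HP1-beta protein (50 nM final) preincubated 30 min at room temperature with biotinylated H3(1-18)K9me3 peptide (50 nM) in PBS pH 7.4, 0.01% Tween-20, then compound added for 30 min. AlphaScreen streptavidin donor/nickel chelate acceptor beads (10 ug/mL final), 30 min dark, luminescence read.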
Six1-Eya2 blk: Six1/Eya2 interaction inhibition; 0.56% of 360,000 active; AID 651725; AlphaScreen GST-Six1/His-Eya2 binding, biochemical; active compounds read low; Q15475+O00167; activity change, % (test concentration not listed); in the data active = activity change below about -65%; inconclusive = mostly about -30% to -63%; also: % is scaled to controls: 0 for no effect and ±100 for the full control effect
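GST-Six1 + His-Eya2 (5X stock: 250/500 nM); Tris pH 8.0, 300 mM NaCl, 0.05% BSA, 0.02% Tween 20; GSH donor/Ni acceptor beads; 1 h 37 °C dark; AlphaScreen readout.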
BAZ2B block: BAZ2B (human) inhibition. AID 504333. 4.4% of 360,000 active. Potency, µM (doses to about 114 µM), for the others: top-dose activity change, negative = inhibition, usual class: inhibitors. AlphaScreen BAZ2B-H3K14Ac peptide displacement; also: potency is read from the fitted curve at half-maximal effect; % is scaled to controls: 0 for no effect and ±100 for the full control effect; nearly all actives have a fitted effect of over 60% in size
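Multi-concentration screen (max 110 uM) measuring displacement of acetylated histone H3 peptide from BAZ2B by AlphaScreen, using 50 nM protein, 50 nM peptide and 10 ug/mL streptavidin donor plus Ni-chelate acceptor beads.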
* = called active by the depositor; ? = inconclusive; · = not tested or not shown; [ ] = dose if it differs, or a comment. Rows were chosen to be rich in hits. Some 10% of all compounds tested hit in one or more screens of this group. Unless noted, calls follow the shape of the dose curve; as a rule, active = well fitted inhibition curve with a large enough effect; inconclusive = small, poorly fitted or top-dose-only effect; inactive = no such curve, though single readings can be large or run the other way.

SMILES | G9a block | CtBP-E1A inh | JMJD2A Tudor | HP1b chromo inh | Six1-Eya2 blk | BAZ2B block
O=C(CSc1nnc(NC2CCCCC2)s1)Nc1ccc2c(c1)C(=O)c1ccccc1C2=O | · | · | -24% | 16% | ? | ?
CCN1CCN(c2ccc(S(=O)(=O)N3CCCCC3)cc2NC(=O)COc2ccccc2)CC1 | 50µM* | -1 | ? | -12% | -6 | ?
O=C(c1cnccn1)N1CCc2ccccc2C1 | 35%[59 µM] | 6 | 0% | 44% | 5 | -38%
Cc1cc(=O)c2c(O)c(O)ccc2o1 | 1.8µM* | 1 | 3.2µM* | 7% | 3 | ?
O=C(Nc1ccc(CN2CCOCC2)cc1)c1ccc(Cl)cc1Cl | 17%[59 µM] | -11 | -3% | 47% | 6 | 3%
CCN(c1cccc(C)c1)S(=O)(=O)c1nnc(NC(=O)c2cccs2)s1 | 3.2µM* | · | ? | ? | · | 3.5µM*
O=C(NCc1ccccc1)c1cccnc1 | ? | · | -11% | 8% | 9 | 9%
COc1ccccc1CNC(=O)CCC1N=C2c3ccccc3N=C(SCC(=O)Nc3ccc(N(C)C)cc3)N2C1=O (configuration not stated) | -43%[59 µM] | · | ? | -16% | · | -36%
COCCNC(=O)CCCn1c(=O)[nH]c2ccsc2c1=O | 7%[59 µM] | · | -6% | 25% | · | 0%
Cc1ccc(C(C)(O)CS(=O)(=O)Cc2ccccc2Cl)cc1 (configuration not stated) | 45µM* | -2 | -2% | 56% | -7 | 5%
COc1ccc(-c2cc(=O)n(-c3ccc([N+](=O)[O-])cc3)[nH]2)cc1 | 10µM* | -11 | 56µM* | ? | ? | 40µM*
CCOC(=O)C1=C2NC(=O)c3ccccc3N2C(=O)C1 | 7.9µM* | 5 | ? | ? | 15 | -28%
COCCNC(=O)c1nn(-c2ccc(Cl)cc2)nc1CO | 5%[59 µM] | · | -15% | 24% | · | -13%
Cc1ccc(C)c(NC(=O)CSc2nc3nccnc3c(=O)n2CCc2c[nH]c3ccccc23)c1 | 1%[59 µM] | · | -16% | 17% | · | 0%
O=C1CC(c2ccccc2)CC2=C1C1(CCCCC1)N=C(Nc1nc3ccccc3o1)N2 (configuration not stated) | · | · | -22% | · | · | ·
NC(=O)c1c(N)sc2c1CCCCC2 | 8.9µM* | -8 | ? | 18µM* | -7 | 5%
Nc1ccc(C(=O)C(=O)c2ccc(N)cc2)cc1 | 2% | · | -4% | 17% | -2 | -4%
CCOc1ccc(NC(=O)c2cc(S(=O)(=O)NC3CCCC3)ccc2F)cc1 | 1%[59 µM] | · | -14% | 33% | · | -9%
CCOc1ccc(-c2nnc(SCC(=O)NCc3ccc(C)cc3)nc2-c2ccc(OCC)cc2)cc1 | ? | · | -30% | 52% | · | 16%
COc1cc(OC)c(NC(=O)N2CCCn3nc(C)cc32)cc1Cl | -8%[59 µM] | · | -3% | 46% | · | 5%[57.1 µM]
COCc1nnc(NC(=O)c2ccc(S(=O)(=O)N(C)C3CCCCC3)cc2)o1 | ? | -18 | 79µM* | 33% | -14 | ?
CCOC(=O)N1CCN(C(=O)COc2ccc(S(=O)(=O)NC(C)C)cc2)CC1 | 45µM* | -13 | -4% | 53% | 7 | 2%
CCOC(=O)CSC1=NC(=O)/C(=C\c2ccc(Cl)cc2)S1 | 35µM* | -9 | ? | 14% | 2 | -33%
Cc1ccc(OCCSc2nc3ccccc3n2CC(=O)N2CCOCC2)c(C)c1 | -39%[59 µM] | · | -20% | 28% | · | ?
Cc1cc(O)cc2c1C(=O)/C(=C/c1ccco1)O2 | ? | -1 | ? | -31% | 5 | ?
SMILES | G9a block | CtBP-E1A inh | JMJD2A Tudor | HP1b chromo inh | Six1-Eya2 blk | BAZ2B block
Cc1ccc(S(=O)(=O)N2CCOCC2)cc1NC(=O)COC(=O)CNC(=O)c1ccc(C(C)(C)C)cc1 | 50µM* | -9 | -20% | 11% | -2 | -28%
CC(=O)c1ccc(-n2c(-c3cc(-c4ccsc4)n[nH]3)n[nH]c2=S)cc1 | 1.1µM* | -2 | ? | 10% | -3 | -35%
CCc1ccccc1NC(=O)CN1C(=O)c2cccnc2Oc2ccc(Cl)cc21 | -35%[59 µM] | · | -24% | 28% | · | -5%
COc1ccc(-c2nnc3ccc(SCC(=O)N4CCOCC4)nn23)cc1 | 22µM* | 0 | -8% | 37% | 1 | 4%
CCN(CC)c1ccc(/C=N/NC(=O)c2c[nH]c3ccccc23)cc1 | 8.9µM* | -8 | -33% | 3% | -24 | ?
CC(=O)c1ccc(NC(=S)N2CCN(CCO)CC2)cc1 | 16% | 1 | -17% | 21% | -20 | -1%
O=C(NCCS(=O)(=O)N1CCN(c2ccccc2F)CC1)C1CC(=O)N(c2ccccc2)C1 (configuration not stated) | 16% | · | -8% | 13%[57 µM] | 3 | -1%
CCOC(=O)N1CCN(C2=C(NS(=O)(=O)c3ccc(C)cc3)C(=O)c3ccccc3C2=O)CC1 | 22µM* | · | 22µM* | 20µM* | ? | 8.9µM*
O=c1nc2c(O)cccn2c2c1c(=O)[nH]c1ccccc12 | 45µM* | 4 | 22µM* | -13% | -83* | ?
Fc1cccc(F)c1/C=N/NC(=S)Nc1cccnc1 | 15% | -4 | -9% | 39% | -2 | -11%
O=C(COC(=O)CCCc1nc2ccccc2s1)NC(=O)NCc1ccco1 | ? | 0 | ? | 4% | -5 | 56µM*
CCN(CC)C(=O)C1CCCN(Cc2ccccc2C(F)(F)F)C1 (configuration not stated) | ? | 3 | 4.5µM* | ? | 6 | 79µM*
CC(C)C[C@H](NC(=O)OC(C)(C)C)c1nnc(SCc2ccccc2)o1 | ? | 0 | 5% | 52% | 6 | 7%
O=C(CSc1nnc(NC(=O)NC2CCCCC2)s1)Nc1ccccc1F | 5%[59 µM] | · | 6% | 40% | · | 0%
COc1ccc(OCC(=O)c2c(O)c3ccccc3oc2=O)cc1 | 3.2µM* | 10 | 20µM* | 18µM* | 2 | ?
CCOC(=O)c1ccc(-c2ccc(/C=N/NC(=O)CN(c3ccccc3Cl)S(C)(=O)=O)o2)cc1 | 12%[59 µM] | 4 | -14% | 6%[57 µM] | -8 | ?
Cc1ccc(C#CC[N+]2(CC#Cc3ccc(C)cc3)CCCCC2)cc1 | 89µM* | -10 | -23% | 22% | 3 | 4%
COc1ccc(CNC(=O)[C@@H]2CCCN2C(=O)[C@@H]2Cc3ccccc3CN2C(=O)OC(C)(C)C)cc1 | 27% | 1 | 4% | 38% | 1 | -2%
Cc1ccc(C)c(N(CC(=O)Nc2cc(Cl)ccc2Oc2ccccc2)S(C)(=O)=O)c1 | 47%[59 µM] | 2 | -6% | 6% | -10 | -31%
CCOC(=O)N1CCc2c(sc(NC(=O)c3ccc(Cl)s3)c2C(N)=O)C1 | 28µM* | · | · | · | · | -31%
Cn1ccc2c(OCC(=O)Nc3cc(C(F)(F)F)ccc3Cl)cccc2c1=O | 7%[59 µM] | · | -20% | 9% | · | -15%
